Screening results: PubChem BioAssay, National Center for Advancing Translational Sciences (NCATS)
Shown are actives, neighbours in structure and some others; about 7.5% of the full set was active somewhere.
NPC1 promoter act = activates the NPC1 promoter; Potency, µM (highest dose often 9.22 µM), most hits filed as activators; 320,000 tested, 2.4% active; Huh7 NPC1 promoter luciferase reporter, 24 h; AID 485313; note: nearly all actives have a fitted effect of over 60% in size
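Luciferase expression driven by the NPC1 promoter was measured in stably transfected Huh7 cells after a 24 h compound incubation, using a luciferase reagent and a luminescence read.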
Rab9 prom act = activates the Rab9 promoter; 320,000 tested, 2.8% active; Huh7 Rab9 promoter-luciferase reporter, luminescence, 24 h; Potency, µM (series often up to 9.22 µM), actives largely listed as activators; note: nearly all actives have a fitted effect of over 60% in size
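Promoter activation is measured as luciferase luminescence in Huh7 cells stably transfected with a Rab9 promoter–luciferase construct, following 24 h compound exposure at 37 °C and 10 min reagent incubation at ambient temperature.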
ELG1 genotoxic = induces genotoxicity in HEK293T cells with luciferase-tagged ELG1 | HEK293T ELG1-luciferase reporter, luminescence, 16 h | Potency, µM (series often up to 46 µM), most hits filed as activators | 330,000 tested, 1.3% active; note: nearly all actives have a fitted effect of over 60% in size
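Cells (2,000/well) expressing the ELG1-luciferase fusion are dosed by pin tool and kept 16 hr at 37 °C, 5% CO2. Signal comes from ONE-Glo luciferase reagent after 30 min at room temperature.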
SMN2 splice up = increases expression of the SMN2 splice variant; 210,000 tested, 2.8% active; Potency, µM (highest dose often 46.1 µM), usual class: activators; AID 1458; HEK293 SMN2-luciferase splicing reporter, luminescence, 30-36 h; note: nearly all actives have a fitted effect of over 55% in size
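HEK293 cells carry an SMN2 […]–luciferase reporter in which exon 7 inclusion puts luciferase in frame. Cells were plated 10-12 h before compound addition, then incubated 30-36 h at 37C. ONE-Glo luminescence was read; sodium butyrate at 4.5 mM final served as control.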
FLuc modulator = firefly luciferase modulation, counter-screen for miR-21 project | AID 588342 | 360,000 tested, 6.9% active | P08659 | purified FLuc, Km substrates, luminescence inhibition | Potency, µM (top dose mostly 57.5 µM), hits mostly inhibitors; note: nearly all actives have a fitted effect of over 55% in size
Target sequence (P08659 whole entry, looked up): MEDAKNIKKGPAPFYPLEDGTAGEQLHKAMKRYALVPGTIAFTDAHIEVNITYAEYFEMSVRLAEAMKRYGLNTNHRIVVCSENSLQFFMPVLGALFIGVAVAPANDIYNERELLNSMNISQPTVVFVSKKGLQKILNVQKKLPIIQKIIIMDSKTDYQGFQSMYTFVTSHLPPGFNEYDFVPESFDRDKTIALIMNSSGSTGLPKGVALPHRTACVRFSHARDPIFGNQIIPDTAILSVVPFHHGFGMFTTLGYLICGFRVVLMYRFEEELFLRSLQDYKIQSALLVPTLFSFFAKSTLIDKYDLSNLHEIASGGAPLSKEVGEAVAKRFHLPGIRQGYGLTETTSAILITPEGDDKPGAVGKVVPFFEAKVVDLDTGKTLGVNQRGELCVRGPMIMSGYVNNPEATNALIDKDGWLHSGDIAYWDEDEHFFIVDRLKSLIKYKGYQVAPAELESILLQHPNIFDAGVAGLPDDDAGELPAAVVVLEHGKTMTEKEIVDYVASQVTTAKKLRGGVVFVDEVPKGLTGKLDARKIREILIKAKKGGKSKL
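Purified P. pyralis luciferase (10nM final) with 10uM D-luciferin and 10uM ATP (Km levels) in 50mM Tris acetate pH 7.5, 10mM Mg acetate, 0.01% Tween-20, 0.05% BSA; qHTS 6-point titration, ~60 µM downward; luminescence read.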
Luc counter = counter-screen: inhibitors of Kinase-Glo firefly luciferase; Q27757; Kinase-Glo luciferase, ATP luminescence, 8 min; Potency, µM (titrated, usually from 38.3 µM), actives largely listed as inhibitors; 200,000 tested, 0.28% active; AID 1379; note: nearly all actives have a fitted effect of over 60% in size
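Recombinant Kinase-Glo luciferase, 10 uM ATP (linear range), luciferin; imidazole pH 7.2 / KCl / MgCl2 / Tween / BSA buffer; 8 min RT; luminescence.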
Each line names hits and unclear results; the compound was inactive in the other large screens. Calls come from the whole dose curve; as a rule, active = well fitted curve in the direction sought with a large enough effect; inconclusive = small, poorly fitted or top-dose-only effect, or another doubt; inactive = no such curve, though single readings can be large; an effect the other way counts as inactive or inconclusive.

O=C(NCc1ccc2c(c1)OCO2)c1ccc2c(c1)N(Cc1c(F)cccc1Cl)C(=O)c1ccccc1S2	none (no result: NPC1 promoter act, Rab9 prom act, ELG1 genotoxic, Luc counter)
O=C(CNC(=O)c1ccccc1)OC1CCCCC1	NPC1 promoter act 4µM, Rab9 prom act 0.89µM, ELG1 genotoxic inconclusive, SMN2 splice up 13µM, FLuc modulator 12µM
Cc1nc2nc(-c3cccnc3)nn2c(C)c1Cl	ELG1 genotoxic inconclusive, Luc counter inconclusive (no result: SMN2 splice up)
Cn1c(CSc2nc3ccccc3s2)n[nH]c1=S	none
Cc1ccc(NC(=O)c2cccc(S(=O)(=O)N3CCN(c4ccccc4)CC3)c2)nc1	ELG1 genotoxic 15µM (no result: SMN2 splice up, Luc counter)
COc1ccccc1NC1=Nc2cccc3cccc1c23	FLuc modulator 19µM (no result: SMN2 splice up, Luc counter)
CCOc1ccc(CNC(=O)CCCn2c(=O)c3cccn3c3ccccc32)cc1	none (no result: NPC1 promoter act, Rab9 prom act, ELG1 genotoxic, SMN2 splice up, Luc counter)
O=C(COC(=O)C(O)c1ccccc1)c1ccc2c(c1)OCCO2 (stereo not drawn)	FLuc modulator 1.5µM
Cc1ccc(Cc2nc3ccccc3[nH]2)cc1	none (no result: SMN2 splice up, Luc counter)
COCCCNC(=O)CCCn1c(=O)c2cccn2c2cccnc21	none (no result: NPC1 promoter act, Rab9 prom act, ELG1 genotoxic, SMN2 splice up, Luc counter)
Cc1cc(C)nc(Nc2n[nH]c(C)n2)n1	none (no result: SMN2 splice up)
Cc1csc(NC(=O)CCc2c(C)nc3cc(-c4ccc(Cl)cc4)nn3c2C)n1	FLuc modulator 11µM
CC(=O)Nc1sc(N/N=C/c2ccc(C)cc2)nc1-c1ccc(C)cc1	FLuc modulator 8.5µM (no result: SMN2 splice up, Luc counter)
COc1ccc(C2=NN(c3nc(C(=O)O)cs3)C(O)(C(F)(F)F)C2)c(OC)c1 (stereo not drawn)	FLuc modulator 11µM
Clc1ccccc1OCc1nc(-c2ccccn2)no1	NPC1 promoter act 0.45µM, Rab9 prom act 0.32µM, ELG1 genotoxic 4.6µM, SMN2 splice up 4.5µM, FLuc modulator 1.9µM
COc1ccc(CCNC(=O)C(=O)Nc2ccc(C)cc2)cc1OC	none (no result: NPC1 promoter act, Rab9 prom act, ELG1 genotoxic, SMN2 splice up, Luc counter)
COc1cc(C/C=C\c2ccccc2)c(OC)cc1O	none (no result: NPC1 promoter act, Rab9 prom act, ELG1 genotoxic, FLuc modulator)
O=C(Nc1ncc2c(n1)-c1ccccc1CC2)c1ccc(F)cc1	FLuc modulator inconclusive
Cc1cc(C)nc(Nc2n[nH]c(-c3ccc(C(C)(C)C)cc3)n2)n1	FLuc modulator 1.7µM
Cc1nnc(NC(=O)c2cc3ccccc3o2)s1	NPC1 promoter act inconclusive, Rab9 prom act inconclusive, ELG1 genotoxic inconclusive, FLuc modulator 6.01µM (no result: SMN2 splice up, Luc counter)
CCN(CC)c1ccc(/C=C(\C#N)C(N)=S)cc1	FLuc modulator 21µM (no result: SMN2 splice up, Luc counter)
O=C(Nc1ccc(Br)cn1)c1ccc(Cl)s1	NPC1 promoter act 0.891µM, Rab9 prom act 1µM, ELG1 genotoxic 3.26µM, FLuc modulator 4.26µM (no result: SMN2 splice up, Luc counter)
COc1cc(/C=N/Nc2nc3ccccc3[nH]2)cc(Br)c1OCC(=O)N(C)C	FLuc modulator 24µM
CCc1ccc(C(=O)c2cn(CC(=O)Nc3ccc4c(c3)OCO4)c3ccc(F)cc3c2=O)cc1	none (no result: NPC1 promoter act, Rab9 prom act, ELG1 genotoxic, Luc counter)
CC(=O)c1cccc(NC(=O)CC2S/C(=N/N=C/c3ccccc3)NC2=O)c1 (stereo not drawn)	none
COc1ccc(-n2nc(C(=O)Nc3ccc(C)cn3)c3c4ccccc4n(C)c3c2=O)cc1Cl	none (no result: NPC1 promoter act, Rab9 prom act, ELG1 genotoxic, Luc counter)
COc1ccc(C(=O)/C=C/Nc2cccc(C)n2)cc1OC	NPC1 promoter act 2.24µM, Rab9 prom act 2µM, ELG1 genotoxic inconclusive, SMN2 splice up 12.6µM, FLuc modulator 3.79µM
CCOC(=O)N1CCC(N2Cc3cccc(C(=O)Nc4ccc(CC)cc4)c3C2=O)CC1	FLuc modulator 12µM
COc1ccc(CCNC(=O)c2ccc(Nc3nc4ccccc4n4nnnc34)cc2)cc1OC	none (no result: NPC1 promoter act, Rab9 prom act, ELG1 genotoxic, Luc counter)
CC(=O)Nc1ccc(/C(C)=N/NC(=O)c2ccncc2)cc1	none
CC1CCCC2(C1)NC(=S)c1c(sc3c1CCCC3)N2 (stereo not drawn)	FLuc modulator 24µM
CCc1cc2c(=O)c(-c3nc4ccccc4n3C)coc2c(CN2CCCCC2C)c1O (stereo not drawn)	none (no result: SMN2 splice up, Luc counter)
Cc1ccc(NC(=O)CSc2nc3c(oc4ccccc43)c(=O)n2Cc2ccco2)cc1	none (no result: NPC1 promoter act, Rab9 prom act, ELG1 genotoxic, Luc counter)
COc1ccc(C(=O)N2CCN(Cc3cc(=O)n4nc(-c5ccccc5C)sc4n3)CC2)cc1OC	none (no result: NPC1 promoter act, Rab9 prom act, ELG1 genotoxic, SMN2 splice up, Luc counter)
